Structures are written as SMILES. “And” between values parts separate entries of the source, which are not always exact repeats. Identical values can stand only once. The panel holds about 83,000 compounds, 20% with a hit somewhere; the sample as a whole holds those more often.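 Method: cells in 96-well plates; compound added at one concentration; 48 h incubation; percent growth measured; values under 10 scored active.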 The source made the active and inactive calls.

The first assay has as its system UO-31 renal. In words: NCI-60 one-dose screen, 48 h (100 = growth as untreated, 0 = no growth, -100 = all killed). The conditions noted are these: 10 µM. As for the experimental part: Growth inhibition of the UO-31 human tumor cell line is measured as a screen for anti-cancer activity. Cells are grown in 96 well plates and exposed to the test compound for 48 hours. Compounds are tested at a single concentration, which is 10^-5 M for most compounds. The reported endpoint is percent growth (GI% or GIPRCNT), where numbers from 0 - 100% represent growth inhibition, and numbers from -100% - 0 represent cell death. For example, a value of 40 represents 60% growth inhibition. A value of 0 means no net growth occurred over the course of the experiment. A value of -40 indicates 40% of cells at the beginning of the experiment died by the end of the experiment. A value of -100 means all cells are dead at the end of the experiment.
NCI-60 Human Tumor Cell Lines Screen was performed using the standard one-dose NCI protocol, which is described in more detail at https://dtp.cancer.gov/discovery_development/nci-60/default.htm.
Compounds with GIPRCNT values below 10 were considered active. Activity score was based on GIPRCNT using the following formula: […]
Score is 0 for GIPRCNT values of 100 or above, 50 for GIPRCNT values of 0, and 100 for GIPRCNT values of -100.
`CC(C)(C)c1cc(NC(=O)Cc2ccc(-c3cnc4cc(-c5cnn(CCN6CCOCC6)c5)ccc4n3)cc2)no1`: the growth is 1.27% (active).

Regarding `CC#C[C@]1(O)CC[C@H]2[C@@H]3CCC4=CC(=O)CCC4=C3[C@@H](c3ccc4c(c3)OCO4)C[C@@]21C`, the growth is 66.1% (inactive).

The same assay, now with this note: 10 µM unless noted.
Consider `O=C(c1ccc(Cl)cc1)C(NCCO)c1ccc(Cl)cc1` (stereo not given), for which the growth was 80.6% (inactive) and 83.8% (inactive).

Turning to `OCc1ccccn1`, the growth was 97.9% (inactive).

Consider `CC(=O)Nc1cc(S(=O)(=O)O)cc2cc(S(=O)(=O)O)c(N=Nc3ccccc3)c(O)c12`, for which the growth was 94.2% (inactive) and 83.2% (inactive).

`COc1ccc(Cn2c(NCCN=C(N)N)nc(=O)n(Cc3ccc(F)cc3)c2=O)cc1`: the growth is 77.7% (inactive) and 75.3% (inactive).

Consider `COc1ccc2ccccc2c1/C=N/N1CCCCC1`, for which the growth is 88.9% (inactive).

Turning to `O=C1c2ccccc2C(=O)c2c(NCCNCCO)ccc(NCCNCCO)c21`, the growth was -5.63% (active) and 55.9% (inactive) and 44.7% (inactive).

As for `O=C(O)CN(CCN(CC(=O)O)CC(=O)O)CCN(CC(=O)O)CC(=O)O`, the growth is -3.87% (active) and 77.1% (inactive) and 99.1% (inactive).

For the compound `CNC(=O)c1cc(Oc2ccc(NC(=O)Nc3ccc(Cl)c(C(F)(F)F)c3)cc2)ccn1`, the growth was -28.5% (active) and -81.1% (active).

As for `O=S1(=O)CC(Br)C(Br)C1` (stereo not given), the growth is 64.9% (inactive) and 77% (inactive).

Consider `CCOc1ccc2cc(-c3nn(CC4CCN(C)CC4)c4ncnc(N)c34)ccc2c1`, for which the growth is 60.7% (inactive) and 62.9% (inactive).

For `CCN(CC)CCCC(C)Nc1cnc(C(=O)Nc2cc(F)cc3cccnc23)cn1` (stereo not given), the growth is 29.1% (inactive) and -91.5% (active).

With `O=C(N/N=C/c1ccc2c(c1)OCO2)c1ccncc1`, the growth was 82.8% (inactive) and 79.4% (inactive).

Consider `COc1ccc(CCN(C)CCCC(C#N)(c2ccc(OC)c(OC)c2)C(C)C)cc1OC` (stereo not given), for which the growth is 63.4% (inactive) and 86.6% (inactive) and 81.2% (inactive).

Turning to `CCOC(=O)Nc1nc2ccccc2[nH]1`, the growth is 94.5% (inactive) and 51.5% (inactive).

`NCCSC(C[N+](=O)[O-])c1ccccc1Cl` (stereo not given): the growth was 63.3% (inactive).

As to `CN(C)c1ccc(C(Cc2ccc3ccccc3n2)Cc2ccc3ccccc3n2)cc1`, the growth was 2.9% (active) and 56.3% (inactive).

Regarding `CCN(CC)CCOc1ccc2c(c1)C(=O)c1cc(OCCN(CC)CC)ccc1-2`, the growth is 59.6% (inactive) and 4.32% (active).

As to `O=[N+]([O-])c1ccc(Oc2ccccc2)cc1`, the growth is 80.1% (inactive) and 87.6% (inactive).

Regarding `COc1ccc(/C(C#N)=C/c2ccccn2)cc1`, the growth is 95.5% (inactive) and 98.9% (inactive).

Take `c1ccc(N(c2ccccc2)c2ccccc2)cc1`: the growth was 86.8% (inactive).

Consider `O=C(Nc1ccc([N+](=O)[O-])cc1Cl)c1cc(Cl)ccc1O`, for which the growth is -43.8% (active) and -31.8% (active).

For `CC(=O)NC(Cc1ccccc1)C(=O)Oc1ccc2ccccc2c1` (stereo not given), the growth was 64.8% (inactive) and 86.6% (inactive).

For `Clc1ccc(SSc2ccc(Cl)cc2)cc1`, the growth was 85% (inactive) and 46.7% (inactive).

On to `COc1cc2c(c(OC)c1OC)-c1ccc(OC)c(=O)cc1[C@@H](NC(C)=O)CC2`, for which the growth is 35.8% (inactive) and 44% (inactive) and 21.2% (inactive).

With `O=C(/C=C\c1ccnc2ccccc12)c1ccc([N+](=O)[O-])cc1`, the growth was 61.6% (inactive) and 49.7% (inactive).

Take `S=C(S)N1CCCC1`: the growth is 88.3% (inactive) and 76.4% (inactive).

`CCOc1ccc(Nc2c3ccccc3nc3ccccc23)cc1`: the growth was 62.8% (inactive) and 0.768% (active) and 1.99% (active).

As to `c1ccc2cc(C[n+]3ccn(Cc4ccc5ccccc5n4)c3)ccc2c1`, the growth is 98% (inactive) and 86.4% (inactive).

As for `CCC(=O)C(CC)c1cccc(OC)c1` (stereo not given), the growth was 89.9% (inactive).

As for `O=C(Nc1ccc(Cl)cc1)c1cc2ccccc2cc1O`, the growth is 10.9% (inactive) and 4.71% (active).

Turning to `CC12CCC(CC1)C(C)(C)O2`, the growth is 87.4% (inactive).

For the compound `C/C(=N\NC(=O)c1ccncc1)c1ccccc1O`, the growth is 31.3% (inactive) and 20.6% (inactive).

With `CC1=NN(c2ccccc2)C(=O)C1C(=O)c1ccccc1` (stereo not given), the growth was 90.6% (inactive).

For the compound `O=C1OC(Oc2ccc(Br)cc2)(c2ccccc2)c2ccccc21` (stereo not given), the growth was 72.4% (inactive) and 89.3% (inactive).

For `CC(O)(CC(=O)CC(=O)c1ccccc1)c1ccccc1` (stereo not given), the growth is 96.8% (inactive) and 94.2% (inactive).

For the compound `O=[N+]([O-])c1ccccc1/C=N\Nc1ccccc1`, the growth is 50.6% (inactive) and 47.3% (inactive).

Still in this assay, the particulars now being: 30 µM.
Regarding `CC(C)(C)c1cc(NC(=O)Cc2ccc(-c3cnc4cc(-c5cnn(CCN6CCOCC6)c5)ccc4n3)cc2)no1`, the growth was 3.63% (active).

Staying with this assay, now noted: 100 µM.
As for `CC#C[C@]1(O)CC[C@H]2[C@@H]3CCC4=CC(=O)CCC4=C3[C@@H](c3ccc4c(c3)OCO4)C[C@@]21C`, the growth was -42.4% (active).

For the origin of these results see PubChem BioAssay (NCI).
